Where “and” joins values, the source holds several entries; their conditions need not be identical. Equal entries are not always repeated. Among all 5,500 compounds or so, about 2,000 (36%) were called active. Not shown: some 18% with an inconclusive outcome. Rule as the data show it: active = normalized growth mostly below about 0.91 (no sharp cut-off); inconclusive = no clear call, values can overlap the other calls; inactive = mostly above about 0.92. This is one part of the list.
Test: chemical genetic growth profiling, strain panel (AID 1159580);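 also: tested at 20 µM; growth read once vehicle control cultures reached saturation at 30 °C; 1 = growth at the plate median or of vehicle wells; lower values mean less growth of the strain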
Settings: S. cerevisiae deletion strains, growth OD

Measured: normalized growth

COc1cc2c(cc1OC)[C@@H]1C(=O)c3ccc4oc(C(C)C)cc4c3O[C@@H]1CO2
inactive: locus YAL021C, strain ccr4, stronger effect = lower value 0.983 | locus YAL026C, strain drs2, stronger effect = lower value 0.995 | locus YAL030W, strain snc1, stronger effect = lower value 1 | locus YBL061C, strain skt5, stronger effect = lower value 0.995 | locus YBR009C, strain hhf1, stronger effect = lower value 0.992 | locus YBR021W, strain FUR4, stronger effect = lower value 1.01 | locus YBR023C, strain chs3, stronger effect = lower value 0.996 | locus YBR171W, strain sec66, stronger effect = lower value 0.999 | locus YBR229C, strain ROT2, stronger effect = lower value 1.01 | locus YBR231C, strain swc5, stronger effect = lower value 0.992 | locus YBR279W, strain paf1, stronger effect = lower value 0.996 | locus YCL011C, strain gbp2, stronger effect = lower value 0.97 | locus YCL016C, strain dcc1, stronger effect = lower value 0.993 | locus YCL029C, strain bik1, stronger effect = lower value 1.07 | locus YCL061C, strain MRC1, stronger effect = lower value 0.981 | locus YCL069W, strain vba3, stronger effect = lower value 1 | locus YCR088W, strain abp1, stronger effect = lower value 0.993 | locus YDL005C, strain med2, stronger effect = lower value 0.981 | locus YDL035C, strain GPR1, stronger effect = lower value 1.02 | locus YDL040C, strain nat1, stronger effect = lower value 0.989 | locus YDL074C, strain BRE1, stronger effect = lower value 1.04 | locus YDL101C, strain DUN1, stronger effect = lower value 1.01 | locus YDL185W, strain tfp1, stronger effect = lower value 1.01 | locus YDL192W, strain arf1, stronger effect = lower value 1.04 | locus YDR001C, strain nth1, stronger effect = lower value 0.979 | locus YDR069C, strain doa4, stronger effect = lower value 1.08 | locus YDR101C, strain arx1, stronger effect = lower value 1.02 | locus YDR137W, strain rgp1, stronger effect = lower value 0.992 | locus YDR150W, strain NUM1, stronger effect = lower value 1.02 | locus YDR159W, strain sac3, stronger effect = lower value 0.985 | locus YDR162C, strain NBP2, stronger effect = lower value 1.04 | locus YDR195W, strain ref2 0.982 | locus YDR297W, strain sur2, stronger effect = lower value 1.02 | locus YDR318W, strain mcm21, stronger effect = lower value 1.04 | locus YDR334W, strain swr1, stronger effect = lower value 0.977 | locus YDR335W, strain msn5, stronger effect = lower value 0.986 | locus YDR388W, stronger effect = lower value 1.02 | locus YDR392W, strain spt3, stronger effect = lower value 0.996 | locus YDR502C, strain sam2, stronger effect = lower value 1.03 | locus YEL003W, strain gim4, stronger effect = lower value 1.01 | locus YEL037C, strain rad23, stronger effect = lower value 0.995 | locus YEL061C, strain CIN8 (second series), stronger effect = lower value 0.984 | locus YER015W, strain faa2, stronger effect = lower value 0.99 | locus YER016W, strain bim1, stronger effect = lower value 0.971 | locus YER110C, stronger effect = lower value 1 | locus YER111C, strain swi4, stronger effect = lower value 0.977 | locus YER155C, strain BEM2 (second series), stronger effect = lower value 0.973 | locus YER155C, strain BEM2, stronger effect = lower value 1.02 | locus YER167W, strain BCK2, stronger effect = lower value 1.02 | locus YFR010W, strain ubp6, stronger effect = lower value 0.998 | locus YGL078C, strain dbp3, stronger effect = lower value 1.03 | locus YGL086W, strain mad1, stronger effect = lower value 1.02 | locus YGL167C, strain pmr1, stronger effect = lower value 0.982 | locus YGL173C, strain kem1, stronger effect = lower value 0.975 | locus YGL227W, strain vid30, stronger effect = lower value 0.982 | locus YGL240W, strain doc1, stronger effect = lower value 0.991 | locus YGL248W, strain PDE1, stronger effect = lower value 1.01 | locus YGL253W, strain hxk2, stronger effect = lower value 0.991 | locus YGR078C, strain PAC10, stronger effect = lower value 1.02 | locus YGR135W, strain pre9, stronger effect = lower value 1.08 | locus YGR252W, strain gcn5, stronger effect = lower value 1.01 | locus YHR013C, strain ard1, stronger effect = lower value 0.973 | locus YHR027C, strain rpn1, stronger effect = lower value 1 | locus YHR030C, strain SLT2, stronger effect = lower value 0.999 | locus YHR079C, strain IRE1 (second series), stronger effect = lower value 1 | locus YHR079C, strain IRE1, stronger effect = lower value 0.985 | locus YHR094C, strain hxt1, stronger effect = lower value 1.02 | locus YHR129C, strain ARP1, stronger effect = lower value 1.02 | locus YHR142W, strain chs7, stronger effect = lower value 1.01 | locus YHR200W, strain rpn10, stronger effect = lower value 1.03 | locus YIL066C, strain RNR3, stronger effect = lower value 1.02 | locus YIL073C, strain SPO22, stronger effect = lower value 1.06 | locus YIL125W, strain kgd1, stronger effect = lower value 1 | locus YIR030C, strain dcg1, stronger effect = lower value 1.05 | locus YJL092W, strain hpr5, stronger effect = lower value 0.968 | locus YJL095W, strain BCK1 (second series), stronger effect = lower value 1.01 | locus YJL095W, strain BCK1, stronger effect = lower value 1.04 and 0.981 | locus YJL115W, strain asf1, stronger effect = lower value 0.957 | locus YJL129C, strain trk1, stronger effect = lower value 0.974 | locus YJL134W, strain LCB3, stronger effect = lower value 1.01 | locus YJL154C, strain vps35, stronger effect = lower value 0.984 | locus YJL164C, strain tpk1, stronger effect = lower value 1.03 | locus YJL166W, strain qcr8, stronger effect = lower value 0.975 | locus YJL168C, strain set2, stronger effect = lower value 1.01 | locus YJL187C, strain SWE1 (second series), stronger effect = lower value 1.02 | locus YJR043C, strain POL32, stronger effect = lower value 1.02 | locus YJR066W, strain TOR1, stronger effect = lower value 0.907 | locus YKL009W, strain mrt4, stronger effect = lower value 0.918 | locus YKL068W, stronger effect = lower value 0.996 | locus YKL085W, strain MDH1 (second series), stronger effect = lower value 0.989 | locus YKL085W, strain MDH1, stronger effect = lower value 0.989 | locus YKL160W, strain elf1, stronger effect = lower value 0.99 | locus YKL190W, strain CNB1, stronger effect = lower value 1.02 | locus YKR001C, strain vps1, stronger effect = lower value 1.02 | locus YKR026C, strain gcn3, stronger effect = lower value 1 | locus YKR091W, strain srl3, stronger effect = lower value 0.984 | locus YLL001W, strain dnm1, stronger effect = lower value 0.972 | locus YLL026W, stronger effect = lower value 0.976 | locus YLL041C, strain sdh2, stronger effect = lower value 1.02 | locus YLR027C, strain aat2, stronger effect = lower value 0.999 | locus YLR039C, strain RIC1, stronger effect = lower value 1.1 | locus YLR058C, strain SHM2, stronger effect = lower value 1.01 | locus YLR102C, strain apc9, stronger effect = lower value 1.02 | locus YLR113W, strain HOG1, stronger effect = lower value 1.05 | locus YLR221C, strain rsa3, stronger effect = lower value 0.959 | locus YLR258W, strain gsy2, stronger effect = lower value 0.992 | locus YLR262C, strain YPT6 (second series), stronger effect = lower value 1.02 | locus YLR262C, strain YPT6, stronger effect = lower value 1.06 | locus YLR268W, strain sec22, stronger effect = lower value 1.02 | locus YLR320W, strain mms22, stronger effect = lower value 0.986 | locus YLR330W, strain CHS5, stronger effect = lower value 1.02 | locus YLR342W, strain FKS1 (second series), stronger effect = lower value 1.03 | locus YLR342W, strain FKS1, stronger effect = lower value 0.982 | locus YLR357W, strain rsc2, stronger effect = lower value 0.986 | locus YLR370C, strain arc18, stronger effect = lower value 0.981 | locus YLR371W, strain rom2, stronger effect = lower value 1.06 | locus YLR384C, strain iki3, stronger effect = lower value 0.993 | locus YLR418C, strain cdc73, stronger effect = lower value 1.01 | locus YML016C, strain PPZ1, stronger effect = lower value 1.02 | locus YML032C, strain rad52, stronger effect = lower value 1.01 | locus YML120C, strain ndi1, stronger effect = lower value 0.99 | locus YML124C, strain tub3, stronger effect = lower value 1.03 | locus YMR058W, strain fet3, stronger effect = lower value 0.968 | locus YMR078C, strain ctf18, stronger effect = lower value 1.02 | locus YMR125W, strain sto1, stronger effect = lower value 0.976 | locus YMR129W, stronger effect = lower value 0.985 | locus YMR205C, strain PFK2, stronger effect = lower value 0.987 | locus YMR223W, strain ubp8, stronger effect = lower value 1.01 | locus YMR231W, strain pep5, stronger effect = lower value 0.985 | locus YMR307W, strain GAS1, stronger effect = lower value 0.974 | locus YNL067W, strain RPL9B, stronger effect = lower value 1.02 | locus YNL071W, strain lat1, stronger effect = lower value 1.05 | locus YNL183C, strain NPR1, stronger effect = lower value 0.956 | locus YNL209W, strain ssb2, stronger effect = lower value 0.993 | locus YNL233W, strain BNI4, stronger effect = lower value 1.05 | locus YNL248C, strain rpa49, stronger effect = lower value 0.976 | locus YNL250W, strain rad50, stronger effect = lower value 1.02 | locus YNL271C, strain bni1, stronger effect = lower value 1.02 | locus YNL298W, strain CLA4, stronger effect = lower value 1.03 | locus YNL307C, strain MCK1, stronger effect = lower value 1.03 | locus YNL322C, strain KRE1 (second series), stronger effect = lower value 1 | locus YNL322C, strain KRE1, stronger effect = lower value 1.01 | locus YNR049C, strain mso1, stronger effect = lower value 0.982 | locus YNR052C, strain pop2, stronger effect = lower value 1.01 | locus YOL006C, strain TOP1, stronger effect = lower value 1.11 | locus YOL012C, strain htz1 0.869 | locus YOL147C, strain pex11, stronger effect = lower value 1.04 | locus YOR001W, strain rrp6, stronger effect = lower value 0.979 | locus YOR061W, strain CKA2, stronger effect = lower value 1.02 | locus YOR069W, strain VPS5, stronger effect = lower value 1.01 | locus YOR070C, strain gyp1, stronger effect = lower value 0.987 | locus YOR080W, strain dia2, stronger effect = lower value 0.965 | locus YOR083W, strain WHI5, stronger effect = lower value 0.987 | locus YOR106W, strain vam3, stronger effect = lower value 0.991 | locus YOR136W, strain idh2, stronger effect = lower value 1 | locus YOR144C, strain elg1, stronger effect = lower value 1.02 | locus YOR184W, strain ser1, stronger effect = lower value 1.05 | locus YOR231W, strain MKK1, stronger effect = lower value 0.975 | locus YOR265W, strain rbl2, stronger effect = lower value 1 | locus YOR270C, strain vph1, stronger effect = lower value 1.07 | locus YOR290C, strain snf2, stronger effect = lower value 0.978 | locus YOR316C, strain cot1, stronger effect = lower value 1 | locus YPL051W, strain arl3, stronger effect = lower value 0.985 | locus YPL078C, strain atp4, stronger effect = lower value 0.989 | locus YPL106C, strain sse1, stronger effect = lower value 1.03 | locus YPL240C, strain hsp82, stronger effect = lower value 1 | locus YPL256C, strain CLN2, stronger effect = lower value 0.988 | locus YPR119W, strain clb2, stronger effect = lower value 1.01 | locus YPR141C, strain kar3, stronger effect = lower value 1.06 | locus YPR163C, strain tif3, stronger effect = lower value 1.02 | locus YPR167C, strain met16, stronger effect = lower value 1.05 | strain wtn01, stronger effect = lower value 1.04

Source: PubChem BioAssay AID1159580 (chemical genetic matrix, 2015)
